Results on ten compounds are retold here after PubChem BioAssay (EPA / NIEHS).

Results filed as inconclusive are left out. Active and inactive are the calls of the source. The calls were made as follows, unless noted: active = hit-call score of the fitted dose curve at least 0.9, where 1 is the maximum; inactive = score below 0.9.

The subject of one assay is IYD (gene 389434). Put plainly: CCTE_GLTED_hIYD: CCTE's human Iodotyrosine Deiodinase (xIYD) Inhibition Assay, Great Lakes Toxicology and Ecology Division (GLTED) Lab (AID 2284317; active = hit-call score of the fitted dose curve at least 0.9, where 1 is the maximum;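 also: cell-free human IYD enzyme made in baculovirus insect cells; iodide freed from monoiodotyrosine measured by cerium arsenite color change at 420 nm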). The method, boiled down: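 hIYD: baculovirus-expressed human IYD deiodinated monoiodotyrosine for 3 h with test chemical; free iodide was measured by Sandell-Kolthoff absorbance at 420 nm and normalized to MNT and DMSO/NaOH controls.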

Assay [1] in a line: CCTE_Deisenroth_5AR_NBTE_donor: CCTE's 5alpha-reductase NanoBRET Target Engagement Assay […], Deisenroth Lab (AID 2284319). The note with it: actives raise or lower the signal. Put shortly:
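HEK293T cells transiently expressing SRD5A2-NanoLuc, exposed 5 h to chemicals (8 points, 10 nM - 29.9 uM), with testosterone tracer for the final 2 h. Donor luminescence at 460 nm read after Nano-Glo substrate plus extracellular NanoLuc inhibitor; bidirectional fit versus DMSO.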

Assay [2] in a line: CCTE_Deisenroth_5AR_NBTE_acceptor: CCTE's 5alpha-reductase NanoBRET Target Engagement Assay - Autofluorescence Screen, Deisenroth Lab (AID 2284321).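 Also: compound fluorescence in the acceptor channel under 460 nm excitation flags autofluorescence artifacts.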 The note with it: actives raise or lower the signal. Put shortly: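 Using three independent plate-reader runs, nominal 100 uM chemicals were checked for intrinsic fluorescence (ex 460 nm). DMSO defined the baseline for bidirectional fitting.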

A further assay deals with SRD5A2 (gene 6716). The assay can be described thus: CCTE_Deisenroth_5AR_NBTE_ratio: CCTE's 5alpha-reductase NanoBRET Target Engagement Assay - Ratio, Deisenroth Lab (AID 2284322). To be noted: actives raise or lower the signal. Put shortly:
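HEK293T transiently expressing SRD5A2-NanoLuc; cells exposed to chemical (8-point, 10 nM - 29.9 uM) for 5 h total, testosterone tracer added for final 2 h. NanoBRET acceptor/donor ratio (650/460 nm), bidirectional fit vs DMSO.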
A general note: Bioluminescence resonance energy transfer reports proximity on the nanometre scale.

Assay [3] can be described thus: IUF_NPC2b_neuronal_migration_120hr: Leibniz Research Institute for Environmental Medicine (IUF) 120-hour Neural Progenitor Cell Migration Assay for Neuron Migration (NPC2b) (AID 2284300). Put shortly: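 Fetal human NPC spheres migrate on PDL/laminin during 120 h compound treatment; neuronal migration distance, glia-normalized, scored versus DMSO control.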
Assay [4] can be described thus: IUF_NPC3_neuronal_differentiation_120hr: Leibniz Research Institute for Environmental Medicine (IUF) 120-hour Neuronal Differentiation Assay (NPC3) (AID 2284301). The method, boiled down: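 Human fetal (GW 16-19) neural progenitor spheres (0.3 mm) plated on poly-D-lysine/laminin in N2 differentiation medium, exposed 120 h at 37C with half-medium renewal day 3; 7 concentrations. TUBB3+ cells as % of Hoechst nuclei, CNN-identified; DMSO baseline.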

A short description of assay [5]: IUF_NPC4_neurite_length_120hr: Leibniz Research Institute for Environmental Medicine (IUF) 120-hour Neuronal Morphology Assay for Neurite Length (NPC4) (AID 2284302). The method, boiled down:
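Human fetal neural progenitor spheres (0.3 mm) plated on poly-D-lysine/laminin in N2 differentiation medium, exposed from day 0 for 120 h with half-medium refresh at day 3, 37C. Mean neurite length (um) of TUBB3-positive neurons from skeletonized immunostaining images; DMSO ≤0.1%.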

A short description of assay [6]: IUF_NPC5_oligodendrocyte_differentiation_120hr: Leibniz Research Institute for Environmental Medicine (IUF) 120-hour Oligodendrocyte Differentiation Assay (NPC5) (AID 2284304; active = hit-call score of the fitted dose curve at least 0.9, where 1 is the maximum;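 also: primary human fetal neural progenitor spheres plated to migrate and differentiate; share of O4-positive cells among Hoechst nuclei found by CNN image analysis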). Put shortly: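 After plating on poly-D-lysine/laminin, fetal-derived hNPC spheres differentiated for 120 h at 37C in compound-containing N2 medium, refreshed by half on day 3. O4 immunostaining over Hoechst nuclei in the migration zone gave oligodendrocyte percentage relative to DMSO.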

Assay [7] is described as follows: IUF_NPC4_neurite_area_120hr: Leibniz Research Institute for Environmental Medicine (IUF) 120-hour Neuronal Morphology Assay for Neurite Area (NPC4) (AID 2284305; active = hit-call score of the fitted dose curve at least 0.9, where 1 is the maximum). The method, boiled down:
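Human fetal neural progenitor spheres (0.3 mm) plated on poly-D-lysine/laminin in N2 differentiation medium, exposed 120 h (7 concentrations, DMSO ≤0.1%, half-medium refresh day 3). Fixed, TUBB3 immunostained; mean neurite area per neuron by Omnisphero skeletonization.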

Assay [8] can be described thus: IUF_NPC2-5_cytotoxicity_72hr: Cytotoxicity Assessment at 72 hours in the Leibniz Research Institute for Environmental Medicine (IUF) Neural Progenitor Cell Migration and Differentiation Assay for Cytotoxicity (NPC2-5) (AID 2284306; active = hit-call score of the fitted dose curve at least 0.9, where 1 is the maximum;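 also: LDH release into supernatant measured by resorufin fluorescence marking membrane damage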). The method, boiled down: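 Human fetal primary neural progenitor spheres (0.3 mm) plated on poly-D-lysine/laminin in N2 differentiation medium, exposed from day 0 at 37C. LDH-dependent resazurin-to-resorufin fluorescence in supernatant at 72 h; 7 concentrations, DMSO at most 0.1%.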

A short description of assay [9]: IUF_NPC2-5_cytotoxicity_120hr: Cytotoxicity Assessment at 120 hours in the Leibniz Research Institute for Environmental Medicine (IUF) Neural Progenitor Cell Migration and Differentiation Assay (NPC2-5) (AID 2284307; active = hit-call score of the fitted dose curve at least 0.9, where 1 is the maximum). The method, boiled down:
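Membrane-integrity loss is quantified by LDH in supernatant after five days of exposure of migrating, differentiating human fetal NPC spheres; seven serially diluted concentrations are tested with DMSO kept at or below 0.1%.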

Assay [10] in a line: IUF_NPC2-5_cell_number_120hr: Cell Number Assessment at 120 hours in the Leibniz Research Institute for Environmental Medicine (IUF) Neural Progenitor Cell Migration and Differentiation Assay (NPC2-5) (AID 2284308).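 Also: count of Hoechst-stained nuclei in migration zone around plated human neural progenitor spheres.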 The method, boiled down: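 Seven-point serial dilutions plus solvent control were applied to plated 0.3 mm hNPC spheres at differentiation start, with medium half-replaced at day 3. Nuclei positive for Hoechst in the migration zone were enumerated at 120 h.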

Assay [11] in a line: IUF_NPC2-5_viability_120hr: Viability Assessment at 120 hours in the Leibniz Research Institute for Environmental Medicine (IUF) Neural Progenitor Cell Migration and Differentiation Assay (NPC2-5) (AID 2284312). Put shortly: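 Human fetal neural progenitor spheres (0.3 mm) plated on poly-D-lysine/laminin in N2 differentiation medium, exposed 120 h with half-medium refresh at day 3. Viability by alamar blue resazurin fluorescence; 7 concentrations, DMSO max 0.1%.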

Assay [12] in a line: CCTE_Mundy_HCI_iCellGluta_NOG_NeuriteLength: CCTE's Neurite Outgrowth Assay in iCellGluta cells for Neurite Length, Mundy Lab (AID 2284318; active = hit-call score of the fitted dose curve at least 0.9, where 1 is the maximum). The method, boiled down:
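Automated high-content imaging of betaIII-tubulin (Alexa Fluor-488) and Hoechst-stained cells gave neurite length, normalized to the DMSO baseline.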

Assay [13] can be described thus: VALA_TUBIPS_Agonist_TubuleLength: VALA Sciences human iPS-derived Endothelial Tubule Formation (TUBIPS) Agonism Assay (AID 2284311; active = hit-call score of the fitted dose curve at least 0.9, where 1 is the maximum). Put shortly: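 Human iPS-derived endothelial cells were exposed to compound for 72 h. Tubule formation was imaged by high-content fluorescence and scored as gain of signal relative to DMSO vehicle (agonist mode).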
A short description of assay [14]: VALA_TUBIPS_Antagonist_TubuleLength: VALA Sciences human iPS-derived Endothelial Tubule Formation (TUBIPS) Antagonist Assay (AID 2284313; active = hit-call score of the fitted dose curve at least 0.9, where 1 is the maximum). The method, boiled down:
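Cells grown 3 days with 10 ng/ml VEGF, then exposed to compounds in VEGF medium for another 3 days. After fixation, nuclear stain and CD31 immunofluorescence imaging gave mean total tubule length against 0.1% DMSO; suramin (100 uM) inhibition control.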

Assay [15] can be described thus: VALA_MIGHUV2_Bcatenin: VALA Sciences human Umbilical Vein Endothelial Cell Migration (MIGHUV) Assay, Nuclear Translocation of beta-Catenin after Recovery (AID 2284315; active = hit-call score of the fitted dose curve at least 0.9, where 1 is the maximum). The method, boiled down:
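HUVEC (4000 cells/well) scratch-wounded, dosed within 30 min over 6 concentrations in triplicate, recovered 24 h. After fixation, Hoechst and anti-beta-catenin immunofluorescence imaged for nuclear CTNB. Gain of signal versus 0.1% DMSO.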

Assay [16] can be described thus: VALA_TUBHUV_Antagonist_TubuleLength: VALA Sciences human Umbilical Vein Endothelial Tubule Formation (TUBHUV) Antagonism Assay (AID 2284325; active = hit-call score of the fitted dose curve at least 0.9, where 1 is the maximum). The method, boiled down:
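HUVEC–HDF co-culture (1:3) pre-grown 3 days with 10 ng/ml VEGF, then 3 days with compound plus VEGF. Fixed, nuclear and CD31 stained; total tubule length by imaging versus 0.1% DMSO; suramin 100 uM positive control.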

For `Oc1ccccc1-c1ccccc1`, the compound was classed as inactive (with IYD (gene 389434); in assay [1]; in assay [2]). Also, in the assay with SRD5A2 (gene 6716), the half-maximal activity concentration (AC50) was 31.5 µM (active).

For `CNC(=O)ON=CC(C)(C)SC`, the outcome in [3], in [4], in assay [5], in [6], in assay [7] and in [8] was inactive. The outcome in assay [9], in [10] and in assay [11] was inactive.

Regarding `CCCCNC(=O)OCC#CI`, the AC50 (in [1]; in assay [2]; in the assay with SRD5A2 (gene 6716)) was 50 µM (active) each time.

In the case of `COc1ccc(C(c2ccc(OC)cc2)C(Cl)(Cl)Cl)cc1`, the compound was classed as inactive (in assay [1]; in [2]; in the assay with SRD5A2 (gene 6716)).

With `CCOc1cc(Oc2ccc(C(F)(F)F)cc2Cl)ccc1[N+](=O)[O-]`, the compound was classed as inactive in assay [3], in [4], in [5], in assay [7], in [8] and in [9]. The compound was called inactive in assay [10] and in assay [11]. The AC50 is 5.26 µM (active) in assay [6] and 73.7 µM (active) in assay [12].

As to `COP(N)(=O)SC` (stereo not given), the call in assay [3], in [4], in assay [5], in assay [6], in [7] and in assay [8] was inactive. Besides, the compound was called inactive in [9], in assay [10], in assay [11] and in [12].

For the compound `C=CC1(C)OC(=O)N(c2cc(Cl)cc(Cl)c2)C1=O` (stereo not given), the compound was called inactive in assay [3], in assay [4], in assay [5], in [6], in assay [8] and in assay [9]. The call in assay [10] and in [11] was inactive. In assay [12], the AC50 is 19.4 µM (active).

For the compound `N#Cc1nn(-c2c(Cl)cc(C(F)(F)F)cc2Cl)c(N)c1S(=O)C(F)(F)F` (stereo not given), the result in assay [3], in assay [4], in assay [8], in [9], in assay [13] and in [11] was inactive. The result in [14], in assay [15], in assay [12] and in assay [16] was inactive. The AC50 in assay [5] was 13.5 µM (active); in assay [6], 1.99 µM (active); in assay [7] it was 14.3 µM (active); in assay [10] it was 14.2 µM (active).

Regarding `CO/C=C(/C(=O)OC)c1ccccc1Oc1cc(Oc2ccccc2C#N)ncn1`, the call in assay [3], in [4], in [5], in [6], in assay [7] and in assay [8] was inactive. The result in assay [9], in assay [10] and in assay [11] was inactive. The AC50 in [12] is 18.9 µM (active).

Turning to `CCOC(=O)CC(SP(=S)(OC)OC)C(=O)OCC` (stereo not given), the call in assay [3], in assay [4], in assay [5], in assay [7], in assay [9] and in assay [10] was inactive. Besides, the outcome in assay [11] was inactive. Besides, the AC50 in assay [12] is 2.98 µM (active).

For orientation: AC50 means the midpoint of the concentration-response curve, whichever way the signal moves.
